A short description of assay [1]: small molecules captured by biotinylated probe aFSTL3 – biochemical, small-molecule microarray, fluorescence 635/667, stem cell growth factor project, primary screen (AID 1064).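 Also: measures binding of the biotinylated anti-FSTL3 antibody to printed compounds.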 The settings on record: higher = more signal.
The nature of assay [2]: binders from COS7 lysate, DM2A8 probe, primary screen, torsin A project, cell lysate, small-molecule microarray, fluorescence 635/667 (AID 1065). The settings on record: higher = more signal, COS7 lysate expressing mutant human TOR1A.
Assay [3] is described as follows: small molecules captured by biotinylated probe aFGF2 – biochemical, small-molecule microarray, fluorescence 635/667, stem cell growth factor project, primary screen (AID 1067).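 Also: measures binding of biotinylated aFGF2 protein to printed compounds on slides; z-score merges feature fluorescence and signal-to-noise across triplicate slides.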 Particulars: higher = more signal.
Assay [4] can be described thus: small molecules captured by biotinylated probe aFGF10 – biochemical, small-molecule microarray, fluorescence 635/667, stem cell growth factor project, primary screen (AID 1071).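 Also: score merges 667 nm spot intensity and signal to noise from triplicate slides.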 Particulars: higher = more signal.
Assay [5] addresses Neurogenic locus notch homolog protein 2 (Homo sapiens) (UniProt Q04721). Kind of assay: small molecules binding Notch2 protein – biochemical, small-molecule microarray, 635 nm fluorescence, stem cell growth factors, primary screen (AID 1073). The settings on record: higher = more signal.
The target in assay [6] is Pro-neuregulin-1, membrane-bound isoform (Homo sapiens) (UniProt Q02297). Nature of the assay: small molecules binding neuregulin-1 protein – biochemical, small-molecule microarray, fluorescence 635/667, psychiatric disease protein project, primary screen (AID 1075).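 Also: score combines 667 nm spot fluorescence with signal to noise.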 The settings on record: NRG1 binding, 635 nm fluorescence, higher = more signal.
Sequence of Pro-neuregulin-1, membrane-bound isoform (Homo sapiens) (Q02297 whole entry, looked up, the tested form may be a part, canonical isoform): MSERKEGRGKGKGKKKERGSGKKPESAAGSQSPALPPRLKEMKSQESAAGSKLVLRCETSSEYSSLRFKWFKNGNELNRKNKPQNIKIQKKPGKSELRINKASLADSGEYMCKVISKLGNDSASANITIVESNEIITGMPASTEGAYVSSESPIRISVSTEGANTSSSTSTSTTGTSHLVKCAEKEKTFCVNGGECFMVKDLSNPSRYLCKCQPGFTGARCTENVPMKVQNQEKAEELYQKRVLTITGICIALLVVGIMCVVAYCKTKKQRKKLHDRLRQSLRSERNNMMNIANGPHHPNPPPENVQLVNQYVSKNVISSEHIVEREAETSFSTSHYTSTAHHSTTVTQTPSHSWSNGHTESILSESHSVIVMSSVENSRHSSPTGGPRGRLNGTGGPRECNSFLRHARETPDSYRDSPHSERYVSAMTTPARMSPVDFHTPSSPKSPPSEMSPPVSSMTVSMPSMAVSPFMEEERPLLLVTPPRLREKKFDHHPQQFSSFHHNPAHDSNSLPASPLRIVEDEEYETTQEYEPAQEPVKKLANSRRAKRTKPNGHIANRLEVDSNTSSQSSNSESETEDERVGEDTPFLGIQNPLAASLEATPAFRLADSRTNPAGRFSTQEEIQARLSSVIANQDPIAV
In assay [7] the test system is Neuregulin-1 EGF-like domain. Nature of the assay: small molecules binding NRG1 EGF domain – biochemical, small-molecule microarray, 635 nm fluorescence, primary screen (AID 1081).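 Also: binding of the protein to compounds printed on small-molecule microarray slides.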 The settings on record: higher = more signal.
Assay [8] is described as follows: FRG1 expression reporter modulators in myotubes – cell-based, C2C12 myotubes, firefly/Renilla luciferase, luminescence, FRG1 inhibition for FSHD, primary screen (AID 1084). Particulars: FRG1 promoter luciferase, higher = more signal, called active from +8 up or from −8 down.
The nature of assay [9]: small molecules captured by biotinylated probe aFST – biochemical, small-molecule microarray, fluorescence 635/667, stem cell growth factor project, primary screen (AID 1086).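 Also: score merges 667 nm fluorescence with signal-to-noise of each printed compound spot.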 Particulars: higher = more signal.
A short description of assay [10]: binders of probe aHhip on microarray, primary screen, stem cell growth factor project, biochemical, small-molecule microarray, fluorescence 635/667 (AID 1087).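 Also: score merges spot fluorescence at 667nm with spot signal to noise ratio.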 Particulars: higher = more signal.
The subject of assay [11] is PRMT1 (protein arginine N-methyltransferase 1). Nature of the assay: small molecules binding arginine methyltransferase PRMT1 – biochemical, small-molecule microarray, 635 nm fluorescence, primary screen (AID 1088).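 Also: binding of Prmt1 protein to compounds spotted on small-molecule microarray slides.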 The settings on record: higher = more signal.
Assay [12] can be described thus: growth effects on S. cerevisiae YJM789 – YJM789 clinical isolate, OD600, 24 h, basal, primary screen (AID 1089).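 Also: growth of clinical yeast isolate S. cerevisiae YJM 789 seeded 1000 cells per well; test concentration not given here.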 Particulars: higher = more signal, called active from +8 up or from −8 down.
Assay [13] in a line: S. pombe growth modifiers, basal conditions – strain 972, OD600, 24 h, no modulator, primary screen (AID 1090).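 Also: basal condition with compound alone and no growth modifier present; test concentration not given here.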 Particulars: S. pombe 972 growth, higher = more signal, called active from +8 up or from −8 down.
The nature of assay [14]: budding yeast growth modifiers under rapamycin – strain BY4716, OD600, 96 h, primary screen (AID 1091). Also: test concentration not given here. Particulars: S. cerevisiae BY4716 + rapamycin, higher = more signal, called active from +8 up or from −8 down.
Assay [15] deals with Torsin-1A-interacting protein 2 (Homo sapiens) (UniProt Q8NFQ8). Kind of assay: small molecules binding lysate-expressed LULL1 – cell lysate, human LULL1 lysate, 635/667 nm fluorescence, primary screen (AID 1092).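 Also: probe is lysate of COS7 cells overexpressing human LULL1; score merges per-feature 667 nm fluorescence with signal-to-noise.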 The settings on record: small-molecule microarray, hLULL1 lysate binding, 635 nm fluorescence; higher = more signal.
Sequence of Torsin-1A-interacting protein 2 (Homo sapiens) (Q8NFQ8 whole entry, looked up): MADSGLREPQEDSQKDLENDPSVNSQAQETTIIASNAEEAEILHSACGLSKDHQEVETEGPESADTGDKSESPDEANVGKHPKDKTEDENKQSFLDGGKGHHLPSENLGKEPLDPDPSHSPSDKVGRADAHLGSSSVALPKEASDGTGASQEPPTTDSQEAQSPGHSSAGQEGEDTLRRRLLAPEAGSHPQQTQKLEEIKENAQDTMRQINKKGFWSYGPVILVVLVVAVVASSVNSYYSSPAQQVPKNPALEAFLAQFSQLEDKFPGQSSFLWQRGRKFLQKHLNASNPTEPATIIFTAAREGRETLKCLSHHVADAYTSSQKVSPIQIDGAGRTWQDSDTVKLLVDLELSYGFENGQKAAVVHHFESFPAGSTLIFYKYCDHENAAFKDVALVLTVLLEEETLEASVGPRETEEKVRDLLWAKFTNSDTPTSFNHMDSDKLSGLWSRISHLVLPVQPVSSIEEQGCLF
Assay [16] in a line: optical density change of DRC41 E. coli – strain DRC41, OD650, 24 h, E. coli filamentation project, primary screen (AID 1093).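 Also: MC1000 strain lacking acrAB efflux and sulA so SOS filamentation is blocked; test concentration not given here.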 Particulars: E. coli DRC41 growth, higher = more signal, called active from +8 up or from −8 down.
The nature of assay [17]: probe aLefty2 binding to arrayed compounds – biochemical, biotinylated probe, 635/667 nm fluorescence, primary screen (AID 1094).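 Also: score merges spot fluorescence near 667 nm with spot signal-to-noise ratio.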 Particulars: small-molecule microarray, higher = more signal.
In assay [18] the test system is Noggin (protein binding on small-molecule microarray). Kind of assay: small molecules binding Noggin protein – biochemical, 635/667 nm fluorescence, primary screen (AID 1095).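 Also: score merges 667 nm feature fluorescence with signal to noise over triplicate slides.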 Particulars: 635 nm fluorescence, higher = more signal.
Assay [19] has as its target Neurogenic locus notch homolog protein 3 (Homo sapiens) (UniProt Q9UM47). Kind of assay: small molecules binding NOTCH3 protein – biochemical, 635/667 nm fluorescence, primary screen (AID 1096). Particulars: small-molecule microarray, 635 nm fluorescence, higher = more signal.
Assay [20] in a line: probe aEGFR binding to arrayed compounds – biochemical, biotinylated probe, 635/667 nm fluorescence, primary screen (AID 1097).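 Also: probe is a biotinylated anti-EGFR antibody binding compounds printed on slides; score combines fluorescence near 667 nm and signal to noise of each spot.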 Particulars: small-molecule microarray, higher = more signal.

Consider five compounds from PubChem BioAssay.

Activity calls are given as the source filed them.

Sequence of Neurogenic locus notch homolog protein 2 (Homo sapiens) (Q04721 whole entry, looked up, canonical isoform): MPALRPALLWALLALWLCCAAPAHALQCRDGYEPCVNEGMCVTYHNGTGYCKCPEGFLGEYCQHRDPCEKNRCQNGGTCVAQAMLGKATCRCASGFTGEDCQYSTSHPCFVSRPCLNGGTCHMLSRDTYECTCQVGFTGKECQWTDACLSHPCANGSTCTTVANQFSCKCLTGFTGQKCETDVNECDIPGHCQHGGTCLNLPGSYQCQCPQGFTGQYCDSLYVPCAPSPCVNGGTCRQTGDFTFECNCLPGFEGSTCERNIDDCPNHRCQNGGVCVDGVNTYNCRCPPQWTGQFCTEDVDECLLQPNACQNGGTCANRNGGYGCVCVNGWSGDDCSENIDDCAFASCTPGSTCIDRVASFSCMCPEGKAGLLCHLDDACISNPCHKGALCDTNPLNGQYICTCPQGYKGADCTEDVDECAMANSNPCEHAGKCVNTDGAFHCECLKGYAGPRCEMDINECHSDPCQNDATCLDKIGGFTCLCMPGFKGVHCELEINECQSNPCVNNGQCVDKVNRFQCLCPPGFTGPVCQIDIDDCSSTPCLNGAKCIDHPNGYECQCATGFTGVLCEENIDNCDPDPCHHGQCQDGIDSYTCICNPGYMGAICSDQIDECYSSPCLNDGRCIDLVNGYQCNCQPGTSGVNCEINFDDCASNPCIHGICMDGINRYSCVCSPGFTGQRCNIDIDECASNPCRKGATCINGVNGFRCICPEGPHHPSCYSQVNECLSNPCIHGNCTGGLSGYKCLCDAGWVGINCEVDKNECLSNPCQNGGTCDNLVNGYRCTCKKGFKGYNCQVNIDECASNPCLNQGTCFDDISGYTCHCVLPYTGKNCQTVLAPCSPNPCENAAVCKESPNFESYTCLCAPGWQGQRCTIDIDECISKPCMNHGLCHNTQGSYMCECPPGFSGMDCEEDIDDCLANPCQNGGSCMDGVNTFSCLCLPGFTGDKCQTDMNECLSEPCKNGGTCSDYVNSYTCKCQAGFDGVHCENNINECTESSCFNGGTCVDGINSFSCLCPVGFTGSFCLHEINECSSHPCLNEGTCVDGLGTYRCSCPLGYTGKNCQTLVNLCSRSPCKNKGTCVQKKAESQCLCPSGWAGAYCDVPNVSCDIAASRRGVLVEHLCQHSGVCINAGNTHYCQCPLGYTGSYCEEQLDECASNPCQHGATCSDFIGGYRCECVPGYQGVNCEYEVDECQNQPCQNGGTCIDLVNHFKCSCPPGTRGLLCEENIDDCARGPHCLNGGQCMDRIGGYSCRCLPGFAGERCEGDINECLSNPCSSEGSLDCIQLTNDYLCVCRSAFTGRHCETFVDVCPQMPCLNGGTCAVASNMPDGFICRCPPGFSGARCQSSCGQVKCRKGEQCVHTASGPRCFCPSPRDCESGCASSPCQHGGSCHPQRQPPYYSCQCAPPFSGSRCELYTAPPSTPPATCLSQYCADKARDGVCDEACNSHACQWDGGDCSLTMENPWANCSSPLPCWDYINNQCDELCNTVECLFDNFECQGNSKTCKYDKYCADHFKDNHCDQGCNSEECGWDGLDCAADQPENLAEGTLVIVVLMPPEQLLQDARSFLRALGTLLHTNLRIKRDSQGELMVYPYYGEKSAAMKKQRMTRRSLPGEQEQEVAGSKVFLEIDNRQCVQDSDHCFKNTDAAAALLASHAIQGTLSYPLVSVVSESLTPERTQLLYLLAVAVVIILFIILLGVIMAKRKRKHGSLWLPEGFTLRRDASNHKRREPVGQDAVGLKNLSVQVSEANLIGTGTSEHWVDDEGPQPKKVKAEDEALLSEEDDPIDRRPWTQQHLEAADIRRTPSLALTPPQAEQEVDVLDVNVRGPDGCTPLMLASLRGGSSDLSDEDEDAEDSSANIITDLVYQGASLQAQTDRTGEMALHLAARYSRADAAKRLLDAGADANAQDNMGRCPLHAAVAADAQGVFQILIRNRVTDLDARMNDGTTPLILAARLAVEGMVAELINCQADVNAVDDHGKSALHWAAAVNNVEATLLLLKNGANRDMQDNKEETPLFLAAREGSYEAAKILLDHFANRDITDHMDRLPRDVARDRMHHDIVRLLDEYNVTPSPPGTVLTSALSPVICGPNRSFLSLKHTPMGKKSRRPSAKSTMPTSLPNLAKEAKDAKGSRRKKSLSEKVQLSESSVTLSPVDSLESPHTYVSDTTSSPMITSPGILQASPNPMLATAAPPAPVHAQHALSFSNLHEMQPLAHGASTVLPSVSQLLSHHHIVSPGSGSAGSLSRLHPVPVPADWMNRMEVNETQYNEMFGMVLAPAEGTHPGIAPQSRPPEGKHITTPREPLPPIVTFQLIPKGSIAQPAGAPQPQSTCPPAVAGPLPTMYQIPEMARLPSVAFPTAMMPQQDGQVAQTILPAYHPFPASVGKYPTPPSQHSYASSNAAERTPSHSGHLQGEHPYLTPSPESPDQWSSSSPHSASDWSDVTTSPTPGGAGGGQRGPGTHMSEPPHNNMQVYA

As to `COCCOC(=O)N1C(=O)[C@@]2(c3cc(C#Cc4ccc(OC)cc4)ccc31)[C@H](C(=O)Nc1nc3ccccc3s1)[C@H]1C(=O)O[C@H](c3ccccc3)[C@H](c3ccccc3)N1[C@@H]2c1ccccc1OCCO`, the composite z-score in [1] was -0.233; in assay [2], 0.444; in [3] it was -0.126; in assay [4], 0.329; in assay [5], 1.02; in assay [6], 0.176. In addition, the composite z-score in [7] is 0.923; in [9], -0.179; in assay [10] it was -0.283; in assay [11], 1.58; in assay [15], 1.55; in assay [17] it was -0.179. In addition, the composite z-score in [18] was 1.06; in assay [19] it was 1.13; in assay [20] it was -0.0531. In addition, the z-score in assay [8] was 0.349 (inactive); in [12] it was 0.455 (inactive); in assay [13] it was 0.318 (inactive); in [14], 1.62 (inactive); in assay [16], 1.86 (inactive).

`CCCC[C@@H]1C[C@H]1[C@@H](NC(=O)Cc1ccccc1)c1ccc(Cl)cc1`: the composite z-score came out at 0.409 in [1]; 0.469 in assay [2]; 0.428 in [3]; 0.671 in assay [4]; 1.63 in assay [5]; 1.72 in [6]. Besides, the composite z-score in [7] was 1.19; in assay [9], 1.46; in [10] it was -0.193; in assay [11], 0.576; in [15] it was 3.14; in assay [17] it was 0.105. Besides, the results for the composite z-score in assay [18], in assay [19] and in assay [20] were 1.34, 1.03 and 0.218, respectively. Further, the z-score in assay [8] was -2.4 (inactive); in [12] it was 0.0911 (inactive); in assay [13], -1.16 (inactive); in assay [14], 1.68 (inactive); in assay [16] it was -0.76 (inactive).

Consider `C=CCC(OC(C)=O)[C@@H]1[C@@H](N(Cc2ccc(-c3cccc(C(F)(F)F)c3)o2)C(=O)Cc2ccc(F)cc2)c2cc(OCCCO)ccc2N1C(=O)c1ccc2ccccc2c1` (stereo not given in full), for which the composite z-score in assay [1] was 0.196; in assay [2], 0.167; in assay [3], -0.133; in [4] it was -0.428; in assay [5], -0.58; in assay [6], -0.28. Moreover, the composite z-score in [7] is -0.0656; in [9] it was 0.487; in assay [10], -0.0994; in [11], -1.22; in assay [15], -0.305; in assay [17], -0.0485. Besides, the composite z-score was 0.0055 in assay [18], -0.35 in assay [19] and 0.0804 in [20]. For the same compound, the z-score is 0.512 (inactive) in [8]; -0.428 (inactive) in assay [12]; 0.498 (inactive) in assay [13]; -1.2 (inactive) in assay [14]; -0.381 (inactive) in assay [16].

Consider `C[C@]1(C(=O)NCC(F)(F)F)c2ccccc2C(=O)N(Cc2ccc(OC(F)(F)F)cc2)[C@H]1c1ccc(CO)cc1`, for which the composite z-score is -0.303 in [1]; 0.67 in assay [2]; -0.0757 in assay [3]; 0.198 in assay [4]; -0.298 in assay [5]; 0.0763 in assay [6]. The composite z-score in [7] was 0.531; in assay [9], -0.209; in assay [10], -0.0645; in assay [11] it was 0.64; in assay [15] it was 1.03; in assay [17], -0.133. Also, the composite z-score in [18] was 0.344; in assay [19], -0.464; in assay [20], -0.0987. Moreover, the z-score in [8] is -3.89 (inactive); in assay [12] it was 0.0118 (inactive); in assay [13] it was -0.47 (inactive); in [14], -0.568 (inactive); in assay [16] it was -0.975 (inactive).

Turning to `COC(=O)[C@@]1(CCC(=O)OC(C)(C)C)N=C(c2ccc(OCCCO)cc2)O[C@H]1c1ccccc1CN=[N+]=[N-]`, the composite z-score in assay [1] was 0.0643; in assay [2], -0.13; in assay [3] it was -0.12; in assay [4] it was -0.191; in assay [5], -0.066; in assay [6] it was 0.118. Further, the composite z-score is 0.148 in assay [7]; -0.04 in assay [9]; 0.21 in assay [10]; 0.373 in assay [11]; 1.85 in assay [15]; -0.0963 in assay [17]. The composite z-score in assay [18] is 0.201; in [19], 0.235; in [20], -0.0418. Also, the z-score in [8] was -2.14 (inactive); in assay [12] it was 0.0206 (inactive); in [13], 0.646 (inactive); in [14] it was 9.66 (active); in [16], 1.08 (inactive).
